Test results taken from PubChem BioAssay (NCI).
Compounds without any hit were thinned out: in the full panel of roughly 79,000, 15% have a hit. Active and inactive are the calls of the source. No stated cut-off is given here; in the data, active means growth inhibition above about 70%; inactive means the rest.

Key:
[1] = NCI Yeast Anticancer Drug Screen. Data for the rad50 strain (AID 155);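 further: 0% = growth of vehicle-only cultures of the same strain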; conditions: S. cerevisiae rad50 strain growth inhibition; at 50.0 µM; hits give high values
Summary of the method: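 DNA repair mutant yeast, compound exposure, growth read-out; inhibition is taken relative to vehicle.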

[2] = NCI Yeast Anticancer Drug Screen. Data for the mec2-1 strain (AID 157); conditions: S. cerevisiae mec2-1 strain, at 50.0 µM, hits give high values
Summary of the method: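 Cells of the genetically defined mec2-1 yeast strain are incubated with test compound. Inhibition of growth is calculated against vehicle-treated controls.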

[3] = NCI Yeast Anticancer Drug Screen. Data for the sgs1 mgt1 strain (AID 161);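 further: 0% = growth of cultures given vehicle only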; conditions: S. cerevisiae sgs1 mgt1 strain, at 50.0 µM, hits give high values
Summary of the method: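 Mutant yeast exposed to compound; growth scored against vehicle-only wells.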

[4] = NCI Yeast Anticancer Drug Screen. Data for the cln2 rad14 strain (AID 165);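 further: 0% = growth equal to vehicle treated cultures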; conditions: S. cerevisiae cln2 rad14 strain, at 50.0 µM, hits give high values
Summary of the method: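 The screen exposed genetically defined yeast (cln2 rad14) to test compounds and scored growth inhibition relative to vehicle-treated controls.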

[5] = NCI Yeast Anticancer Drug Screen. Data for the bub3 strain (AID 167); conditions: S. cerevisiae bub3 mutant strain, at 50.0 µM, hits give high values
Summary of the method: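 In this screen, a yeast mutant lacking normal mitotic checkpoint function is challenged with compound. Relative growth versus vehicle gives the inhibition value.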

[6] = NCI Yeast Anticancer Drug Screen. Data for the mlh1 rad18 strain (AID 175); conditions: S. cerevisiae mlh1 rad18 strain growth inhibition; at 50.0 µM; hits give high values
Summary of the method: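 Compound-treated yeast growth, normalised to vehicle controls. Strain bears defined DNA repair mutations.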

Measured: growth inhibition

CC(C)=CCC1=C(OC2OC(CO)C(O)C(O)C2O)C(=O)c2ccccc2C1=O (centres undefined)
inactive: [1] 15.2% | [2] 15.6% | [3] 11.2% | [4] 6.95% | [5] 6.55% | [6] 5.5%

O=C(O)C(CCCN1C(=O)c2ccccc2C1=O)N1C(=O)c2ccccc2C1=O (centres undefined)
inactive: [1] -13.1% | [2] -3.3% | [3] -12.3% | [4] -13.8% | [5] -0.35% | [6] -6.95%

Nc1ncnc2c1ncn2C1OC(CO)C(NC(=O)C(N)CCC(=O)O)C1O (centres undefined)
inactive: [1] 1.75% | [2] -4.2% | [3] 21.6% | [4] -9.4% | [5] -0.9% | [6] -5.3%

CSc1nc2c(c(=O)n(C)c(=O)n2C)n1C
inactive: [1] 30.4% | [2] -3.25% | [3] -10.7% | [4] 8.15% | [5] 9.15% | [6] 24.9%

Cc1cc2c(c3oc(C4(C)OC4C4OC4C)cc(=O)c13)C(=O)c1c(O)c(C3CC(C)(N(C)C)C(O)C(C)O3)cc(C3CC(N(C)C)C(O)C(C)O3)c1C2=O (centres undefined)
active: [1] 88.6% | [2] 92.2% | [3] 90.7% | [4] 88.8% | [5] 89.2% | [6] 87.5%

COc1ccccc1NC(=O)N(C)Cc1ccc(Cl)cc1
inactive: [1] 11.3% | [2] 18.6% | [3] 18.9% | [4] 3.75% | [5] 47.1% | [6] 33.1%

Cc1cc2c(c(C)c1O)C(C)(C)CN2C(=O)C(C)(C)C
inactive: [1] -12.2% | [2] -53% | [3] 2.55% | [4] -8.85% | [5] 2.1% | [6] -10.9%

c1ccc(CC2=NCCc3ccccc32)cc1
inactive: [1] -16.4% | [2] -28.3% | [3] -3.3% | [4] 1.15% | [5] -2.6% | [6] -8.7%

COC1C(CO)OC(n2c3c(Cl)cccc3c3c4c(c5c6cccc(Cl)c6[nH]c5c32)C(=O)NC4=O)C(O)C1O (centres undefined)
inactive: [1] 16.8% | [2] 8.45% | [3] -1.4% | [4] 20.4% | [5] 7.4% | [6] -21.1%

CCC1=C[C@H]2CN(CCc3c([nH]c4ccccc34)[C@@](C(=O)OC)(c3cc4c(cc3OC)N(C)[C@H]3C(C(=O)OC)=C[C@]5(CC)C=CCN6CC[C@]43[C@@H]65)C2)C1
inactive: [1] -14.7% | [2] -14.4% | [3] -4.75% | [4] -13.5% | [5] -0.8% | [6] -18.9%

CC[n+]1ccnc2ccccc21
inactive: [1] -11.6% | [2] -8% | [3] -1.35% | [4] -7.9% | [5] 11.6% | [6] 14%

Cc1nc(C#N)c(=N)n(CCCO)c1-c1ccccc1
inactive: [1] 7.2% | [2] -8.45% | [3] 10.3% | [4] -28.5% | [5] 16.4% | [6] 5.15%

Cc1cn(CCCCCCCCCCCCOc2c3occc3cc3ccc(=O)oc23)c(=O)[nH]c1=O
inactive: [1] 20.1% | [2] 4.6% | [3] -3.5% | [4] 23.2% | [5] -2.35% | [6] 19.6%

C=C1C(=O)O[C@H]2C[C@@H]1C(=O)CC(C)CCCC(C)=CCC[C@@]2(C)O (some centres undefined)
inactive: [1] 24.4% | [2] 7.65% | [3] 15.2% | [4] 11.2% | [5] -0.1% | [6] -49.4%

CN(C)c1c([O-])c(=[N+](C)C)c1=O
inactive: [1] -37.9% | [2] -14.2% | [3] -20.2% | [4] -10.6% | [5] -5.55% | [6] -45.9%

CC(=O)OCC1OC(Sc2ccc([N+](=O)[O-])cc2)C(OC(C)=O)C(OC(C)=O)C1OC(C)=O (centres undefined)
inactive: [1] 12.3% | [2] -11.8% | [3] -12.1% | [4] -1.35% | [5] -1.05% | [6] 17.9%

Nc1nc(-c2ccccc2)nc2[nH]ncc12
inactive: [1] -5.45% | [2] -3.5% | [3] -11.2% | [4] -10.2% | [5] 1.6% | [6] 5.75%

O=S(=O)(c1ccccc1)c1cccc2c[n+]3ccccc3cc12
inactive: [1] 34.6% | [2] 9.35% | [3] 39.2% | [4] 24.6% | [5] 22.5% | [6] 24.9%

CC(=O)c1cccc(NC(=O)Oc2ccc(Cl)cc2Cc2ccccc2)c1
inactive: [2] 50.2% | [3] 64.1%
active: [1] 99.1% | [4] 99.5% | [5] 99.4% | [6] 99%
